Results published in PubChem BioAssay AID778 (Sanford-Burnham Center for Chemical Genomics, 2007).
The whole screen tested about 96,000 compounds, of which about 20,000 (21%) were called active. Only a sample is shown. A number with no mark means an inactive call.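 How the source made its calls: active means CYP2C19 inhibition above a set limit at 5 µM in the primary screen (cut at about 50% in these data); inactive means the rest.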

target: Cytochrome P450 2C19 (Homo sapiens) (UniProt P33261); experiment: blockers of cytochrome P450 2C19 activity – biochemical, luminescence, ADME assay, primary screen (AID 778); details: CYP2C19 Supersomes, luciferin-H EGE luminescence, 30 min; at 5 µM; active compounds read high;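 further: plate controls were negative control wells for no effect and 2.5 mM tranylcypromine positive control for full effect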
Sequence (P33261 whole entry, looked up): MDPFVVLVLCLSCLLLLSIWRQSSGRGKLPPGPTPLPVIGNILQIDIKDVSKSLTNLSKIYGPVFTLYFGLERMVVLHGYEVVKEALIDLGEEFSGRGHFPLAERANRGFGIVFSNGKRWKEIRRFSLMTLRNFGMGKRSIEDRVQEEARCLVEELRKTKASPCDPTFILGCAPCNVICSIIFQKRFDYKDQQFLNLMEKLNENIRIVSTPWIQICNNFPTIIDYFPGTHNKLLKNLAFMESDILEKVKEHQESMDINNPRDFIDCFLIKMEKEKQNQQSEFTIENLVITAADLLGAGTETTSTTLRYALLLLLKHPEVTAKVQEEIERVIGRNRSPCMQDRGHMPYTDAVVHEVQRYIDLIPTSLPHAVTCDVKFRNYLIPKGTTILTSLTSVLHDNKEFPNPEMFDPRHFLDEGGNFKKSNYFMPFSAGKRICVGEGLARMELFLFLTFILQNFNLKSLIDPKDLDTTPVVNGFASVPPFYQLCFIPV

SMILES	inhibition
CN(CC(=O)Nc1cccc2c1CCCC2)S(=O)(=O)c1ccc(Cl)cc1	-15.4%
COc1ccccc1Cc1nc(-c2ccc(C)cc2)no1	35.6%
COc1ccc(/C=N/Nc2nc3ccccc3o2)cc1OC	-0.5%
Cc1ccc(C2CC(=O)NC(SCC(=O)OCc3ccccc3)=C2C#N)o1 (stereo not drawn)	82.5% (active)
O=C(CN1CCN(S(=O)(=O)/C=C/c2ccccc2)CC1)NC(=O)NCc1ccco1	54% (active)
Cn1c(=O)n(C)c2cc(S(=O)(=O)N3CCCc4ccccc43)ccc21	98.7% (active)
O=C(Nc1cc(C(F)(F)F)ccc1Cl)c1cc2nc3c(c(C(F)(F)F)n2n1)CCCC3	7.6%
COC(=O)c1nc(NC(=O)c2ccccc2)n[nH]1	1.9%
Cc1cc(C)c2c(-n3cccc3)c(C(=O)NNS(=O)(=O)c3ccc(F)cc3)sc2n1	31%
CCCCC(=O)N1CC2(C)CN(C(=O)CCCC)CC(C)(C1)C2=O	-1.6%
O=C(NC1CCCCC1)c1cc([N+](=O)[O-])ccc1N1CCOCC1	-1.9%
CCOC(=O)C1CCN(c2ncnc3c2oc2ccc(Br)cc23)CC1	43.1%
O=c1[nH]c2c(c(=O)n1Cc1ccccc1)CCC2	-3.7%
CCC(=O)N1c2ccc(S(=O)(=O)CCC(=O)N3CCN(c4ccccc4)CC3)cc2CC1C (stereo not drawn)	26.2%
COc1c(Br)cc2c(C)c(C(=O)N3CCOCC3)oc2c1Br	33.1%
O=C(CC1(O)C(=O)N(CN2CCOCC2)c2ccccc21)c1ccccc1 (stereo not drawn)	12.7%
Fc1ccc(CSc2nnc(-c3cc4c(s3)-c3ccccc3CC4)o2)cc1	31.9%
Cc1nn(CC(=O)Nc2ccc3c(c2)nc(CN2CCCCC2)n3C)c(=O)c2ccccc12	10.5%
CC(C)CCNC(=O)CN(C(=O)Cn1nnc(-c2ccc(F)cc2)n1)C1CCCC1	17.8%
COC(=O)c1c(NC(=O)c2cccs2)sc2c1CCCC2	29.6%
Cc1ccc(C(c2nnnn2CS(=O)(=O)c2ccc(C)cc2)N2CCC(C)CC2)cc1 (stereo not drawn)	3.8%
CCOc1ccc(C2C(C(=O)O)c3ccccc3C(=O)N2CCN2CCOCC2)cc1 (stereo not drawn)	-12.7%
CCOC(=O)N1CCN(C(=O)CN(C2CCCCC2)S(C)(=O)=O)CC1	-5.6%
CCCOc1cc(C)c(S(=O)(=O)n2nnc3ccccc32)cc1C	-9.4%

SMILES	inhibition
COc1ccc(-c2nn(-c3ccccc3)cc2C(=O)Nc2nc(CC(C)=O)ns2)cc1	-1%
Cc1ccc(SCCN2C(=O)NC(C)(C)C2=O)cc1	97.8% (active)
CCOC(=O)N1CC=C2C(C#N)=C(N)C(C#N)(C#N)[C@H](c3cccs3)[C@H]2C1	-4.5%
O=C(NCCN=C1NS(=O)(=O)c2ccccc21)c1ccc(S(=O)(=O)N2CCOCC2)cc1	-2%
Cc1nnc(SCc2nc3ccccc3nc2C)s1	52.6% (active)
Cc1ccccc1-c1nnn(CC(=O)c2ccc(S(=O)(=O)N3CCCC3)cc2)n1	14.5%
Cc1ccc(-c2nnn(CC(=O)N(CCO)C(C(=O)NC(C)(C)C)c3ccncc3)n2)cc1 (stereo not drawn)	74% (active)
CCCCOC(=O)CNc1nnc(SCC(=O)OCC)[nH]c1=O	-15.4%
COc1ccc2c(CC(=O)Nc3nnc(C4CC4)s3)coc2c1	12.6%
Cc1cccc(-n2c(N)cc(=O)nc2SC(C)C(=O)NC2CCCCC2)c1 (stereo not drawn)	12.9%
CC1(C)CC(=O)C(C=NCc2cccnc2)=C(O)C1	14.2%
CS(=O)(=O)N1CCCC(C(=O)N2CCOCC2)C1 (stereo not drawn)	-12.2%
Cc1ccc(S(=O)(=O)N2CCC(C(=O)NCC3CCCO3)CC2)cc1 (stereo not drawn)	6.5%
Cc1onc(-c2ccccc2)c1C(=O)N1CCOCC1	1.4%
COc1ccc(CCNC(=O)CSc2nc(C)nc3c2oc2ccccc23)cc1OC	-3.9%
O=C(COc1ccccc1)N1CCc2ccccc2C1	87.9% (active)
O=C(NCc1ccco1)c1cc2sccc2n1Cc1ccc(F)cc1	32.8%
CSc1cccc(NC(=O)C2CCCN2S(=O)(=O)c2ccc3c(c2)CCC(=O)N3)c1 (stereo not drawn)	56.8% (active)
CCOc1ccc(CNC(=O)C2CCC(=O)N2C2CCCC2)cc1OC (stereo not drawn)	-0.1%
COc1ccc2nc(NC3=NCN(CC4CCCO4)CN3)nc(C)c2c1 (stereo not drawn)	2%
O=C(NCc1cccs1)C1CCN(S(=O)(=O)c2ccc3c(c2)OCCO3)CC1	17.6%
O=C(N/N=C/c1ccc(O)c(O)c1)C1c2ccccc2Oc2ccccc21	-4.1%
COc1ccccc1N=C(C)C1=C(O)COC1=O	27.5%
COc1ccc(CN(Cc2ccco2)S(=O)(=O)c2ccc(S(=O)(=O)N3CCCC3)cc2)cc1	38.7%

SMILES	inhibition
Cc1cccc(C(=O)NCCCN2CCCC2=O)c1	21.8%
COC(=O)c1c(NC(=O)CSc2nncs2)sc2c1CCCCC2	82.9% (active)
CCn1c(SCC(=O)c2ccc3ccccc3c2)nnc1-c1cccs1	15.7%
COc1ccc(CN2CCn3ncc(C(=O)Nc4ccc(Cl)cc4Cl)c3C2=O)cc1	-8.8%
CCOc1ccc(S(=O)(=O)Nc2ccc(S(=O)(=O)Nc3cc(OC)ccc3OC)cc2)cc1	91.8% (active)
CCOC(=O)c1ccc(NC(=O)CSc2ncccn2)cc1	26.9%
COc1cc(C(=O)N(Cc2ccc(N(C)C)cc2)C2CCS(=O)(=O)C2)cc(OC)c1OC (stereo not drawn)	19%
O=S1(=O)CCN2C(=N1)SC1=C2CCN(Cc2ccccc2)C1	48.1%
Cc1ccc(-c2c3c(=O)n(C)c(=O)n(C)c3cn2-c2ccccc2O)cc1	19%
CSc1ccc(NC(=O)N2CC(C)OC(C)C2)cc1 (stereo not drawn)	14.4%
O=C1c2ccccc2C(Nc2ccc3c(c2)OCCO3)N1Cc1ccco1 (stereo not drawn)	72.9% (active)
Cc1nnc(NC(=O)CCCOc2ccccc2)s1	24.7%
CCOc1ccc(NCCC(=O)c2ccc3c(c2)OCO3)cc1	37.9%
CCOc1ccccc1C1NC(=O)NC(C)=C1C(=O)OCc1ccco1 (stereo not drawn)	16.1%
CCCCC(=O)Nc1ccc2c(c1)OCCO2	50.3% (active)
CN(C)CCCNC(=O)c1ccc2[nH]c3ccccc3c2c1	10.5%
CCOC(=O)c1c(C)[nH]c(C(=O)COc2ccc3c(c2)OCO3)c1C	78.4% (active)
COc1ccc(-c2noc(-c3ccc(C)cc3)n2)cc1	6.2%
Fc1cnc(N2CCOCC2)nc1NCc1ccccc1	46.1%
COc1ccc(-c2nnco2)cc1OC	11.8%
O=C(O)COc1nsnc1N1CCOCC1	-5.8%
Cn1nnc(NC(=O)CSc2ncn[nH]2)n1	-2%
Cc1nnc(SCC(=O)NC(=O)NC2CCCC2)n1N	3.5%
O=C(CN1CCN(S(=O)(=O)c2ccc(F)cc2)CC1)Nc1ccccc1F	57.1% (active)

SMILES	inhibition
CCc1c(O)nc(SCC(=O)Nc2ccccc2)n(C(C)CC)c1=O (stereo not drawn)	0.7%
COc1cc2c(cc1OC)C(C(=O)NCc1ccco1)C1c3ccccc3CCN1C2=O (stereo not drawn)	10.7%
CCn1nc(NC(=O)c2ccco2)c2cc3ccc(C)cc3nc21	7.9%
c1ccc(Nc2n[nH]nc2-c2ccccc2)cc1	84.7% (active)
CC(C)C1C2=C(CC(C)(C)CC2=O)ON1c1ccccc1 (stereo not drawn)	34.7%
c1ccc2c(c1)C(=NC1CCCCC1)NC2=NC1CCCCC1	4.5%
CC(C)OC(=O)c1cc(NC(=O)C2C3CCC(O3)C2C(=O)O)cc(C(=O)OC(C)C)c1 (stereo not drawn)	77.9% (active)
CCC1=C(C(=O)OC)C(c2cc(OC)ccc2OC)C(C#N)=C(N)O1 (stereo not drawn)	54.8% (active)
COc1cc(C2C(C(=O)c3ccc(C)o3)=C(O)C(=O)N2CCc2ccccc2)ccc1O (stereo not drawn)	-1.7%
CC(c1ccco1)N(C(=O)COc1ccccc1[N+](=O)[O-])c1ccccn1 (stereo not drawn)	40.5%
CC1(C)CC(CCC(=O)Nc2ccccc2Cl)C(=O)O1 (stereo not drawn)	1.2%
CCCS(=O)(=O)N1CCC(C(=O)NCCCN(C)Cc2ccccc2)CC1	6.8%
COC(=O)c1sccc1NC(=O)CCC1CCCC1	-0.5%
CC(CC(=O)Nc1cc(C(F)(F)F)ccc1Cl)c1ccccc1 (stereo not drawn)	61% (active)
O=c1[nH]c(=O)n(Cc2ccco2)c2c1C(C(F)(F)F)(C(F)(F)F)N=C(c1ccco1)N2	-12.6%
N#Cc1ccc(OCCN2C(=O)NC3(CCSC3)C2=O)cc1 (stereo not drawn)	-8.7%
CCCCNC(=O)C(=O)c1ccccc1NC(C)=O	13%
O=C(OCC#CCSc1nnc(-c2ccncc2)o1)c1sc2ccccc2c1Cl	-11.8%
CN(C)/C(CN1CCCCC1)=C1\N=C(c2ccccc2)OC1=O	63.8% (active)
Cc1ccc(C(=O)Nc2nnc(-c3ccncc3)s2)o1	27%
COc1ccc(-c2c3c(=O)n(C)c(=O)n(C)c3cn2NC(C)=O)cc1	-2.1%
